Results from PubChem BioAssay AID1508621 (National Center for Advancing Translational Sciences (NCATS), 2021).
Inconclusive results are not listed. Calls of active or inactive are those of the source. Calls come from the whole dose curve; as a rule, active = well fitted inhibition curve with a large enough effect; inconclusive = small, poorly fitted or top-dose-only effect; inactive = no such curve, though single readings can be large or run the other way.

Test: Confirmatory qHTS for Identification of Small Molecule Inhibitors of Huntingtin Promoter Activity; note: nearly all actives have a fitted effect of over 65% in size
Conditions: HEK293 HTT promoter firefly luciferase reporter, 24 h; series mostly up to 57.5 µM; activity change, negative = inhibition: at the top concentration
Source text: Assay Provider: Russell L. Margolis M.D.
Department Neurology, Johns Hopkins University School of Medicine, Baltimore, MD
Huntington's Disease (HD) is a neurodegenerative disorder caused by a CAG repeat expansion in exon 1 of huntingtin (HTT). While there are currently no disease-modifying treatments for HD, recent efforts have focused on development of nucleotide-based therapeutics to lower HTT expression. As an alternative to siRNA or oligonucleotide methods, we hypothesized that suppression of HTT expression might be accomplished by small molecules that either (1) directly decrease HTT expression by suppressing HTT promoter activity or (2) indirectly decrease HTT expression by increasing the promoter activity of HTT-AS, the gene antisense to HTT that appears to inhibit expression of HTT.
We developed and employed a high throughput screen for modifiers of HTT and HTT-AS promoter activity using luminescent reporter HEK293 cells; of the 52,041 compounds tested, we identified 898 replicable hits. We used a rigorous stepwise approach to assess compound toxicity and the capacity of the compounds to specifically lower huntingtin protein in 5 different cell lines, including HEK293 cells, HD lymphoblastoid cells, mouse primary neurons, HD iPSCs differentiated into cortical-like neurons, and HD hESCs. We found no compounds which were able to lower huntingtin without lowering cell viability in all assays, though the potential efficacy of a few compounds at non-toxic doses could not be excluded.
SEQUENCE No. (1, 2, 3, etc.); […] (e.g., Cells, Incubation, Reagent, etc.); VALUE and DESCRIPTION.
1; Reagent; 4 uL; 2,500 Hek293 luciferase reporter cells per wells
3; Compound; 23 nL; Control inhibitor / compound library
5; Reagent; 2.5 uL; Firefly Luc reagent; Dual-Glo Luciferase Reporter Assay System (Promega)
6; Time; 10 min; room temperature incubation
7; Detection; Luminescence; FLuc
NOTES (numbers refer to sequence above)
1; High-throughput screening, measuring luminescence from a Hek293 luciferase reporter, was performed in 1,536 well white-walled tissue-culture treated plates. 2,500 cells were plated in 4 uL of Opti-MEM per well using a Multidrop Combi Reagent Dispenser (ThermoFisher).
2; Assay plates were cultured for 24 hours.
3; Control inhibitor (PTC124; final concentration of 50 uM) and compound library (at final concentrations of 460 nM - 57.5 uM) were added to the assay plate using the Kalypsis Pintool Robotic System equipped with 1536 pinheads.
4; Cells were then incubated for 24 hours at 37C prior to luminescence measurements.
5; In all cases, luminescence was measured using the Dual-Glo Luciferase Reporter Assay System (Promega) following the manufacturer's instructions.
6; Room temperature incubation.
7; Luminescence signal was obtained using the PerkinElmer ViewLux plate reader. Results were normalized to vehicle control (0% activity) and zero RLU (-100% activity).
Potency is the fitted concentration of half-maximal effect.

Activity change, negative = inhibition, inactive:
CN[C@H]1[C@@H](O)[C@@H]2O[C@@H]3O[C@H](C)CC(=O)[C@]3(O)O[C@@H]2[C@@H](NC)[C@H]1O -9.55%
COc1cccc(-c2cn3c(n2)sc2cc(C(=O)NCc4cccs4)ccc23)c1 40.6%
O=C(c1ccc2c(c1)N(Cc1ccccc1)C(=O)c1ccccc1S2(=O)=O)N1CCCCCC1 -23.2%
CCOc1ccc(Nc2ncnc3c2nc2n3CCCCC2)cc1 -15.8%
NC(=O)Nc1cc(-c2ccc(CN3CCOCC3)cc2)sc1C(N)=O 16.2%
COc1ccccc1NC(=O)CN1C(=O)C(C)(C)c2ccccc21 -21.9%
Cc1ccc2nc(-c3ccncc3)c(Nc3ccccc3C)n2c1 19.8%
COc1ccc2nc(N3CCN(C(=O)CS(=O)(=O)c4ccc(C)cc4)CC3)sc2c1 -14.3%
CCOc1ccc(-n2c(/C=C/c3cccc(F)c3)nc3cc(OC)c(OC)cc3c2=O)cc1 -22.7%
Cc1ccc(CN(C(=O)c2ccc(OCC(C)C)cc2)c2ccccn2)o1 57.7%
COc1cc(OC)c(OC)cc1/C=C/c1nc2cc3ccccc3cc2c(=O)n1-c1ccc(F)c(Cl)c1 -22.1%
Cc1ccc2nc(CSc3nnc(NC(=O)COc4ccccc4)s3)cc(=O)n2c1 1.77%
COc1ccc(NC(=O)Cn2nc(-c3ccncc3)ccc2=O)cc1Cl 0.17%
CC(C)[C@H](CO)Nc1nc(Nc2ccc(C(=O)O)c(Cl)c2)c2ncn(C(C)C)c2n1 -5.69%
Cc1cccc(C2C=C(c3ccc(F)cc3)Nc3nc4ccccc4n32)c1 (stereo not given) 21.9%
CCN(C(=O)CSc1nc(-c2ccccc2)no1)c1cccc(C)c1 -7.08%
O=C(CSc1ccc(-c2ccccn2)nn1)Nc1ccc(F)c(F)c1 -17.4%
Cc1ccc(C)c(-n2nnc(C(=O)Nc3ccc(Br)cc3)c2C)c1 -18.6%
O=C(Nc1nc2cccc(-c3ccc(CN4CCS(=O)(=O)CC4)cc3)n2n1)C1CC1 8.38%
Cc1ccc(-n2ncc3c(N(CCO)Cc4ccccc4)ncnc32)cc1 15.7%
Cc1ccccc1C(=O)Nc1nc(-c2ccc(Br)cc2)ns1 -40.2%
Cc1ccc(S(=O)(=O)n2nc(-c3ccccc3)nc2NCc2ccccc2Cl)cc1 -5.17%
CCN(CC)CCOc1ccc(C(=C(Cl)c2ccccc2)c2ccccc2)cc1 -9.4%
CCOc1ccccc1C(=O)Nc1nc2c(s1)CC(C)CC2 (stereo not given) 64.2%
CC(C)[C@H](C(=O)Nc1ccc(C(=O)NO)cc1)c1ccccc1 20.6%
CCN(CCCNC(=O)CSc1cc(=O)n(CC)c2ccccc12)c1ccccc1 -20.2%
O=C(CCCCCCNC(=O)c1cnc(N(c2ccccc2)c2ccccc2)nc1)NO 440%
COc1ccc(C2C=C(c3ccc(Br)cc3)Nc3nnnn32)c(OC)c1 (stereo not given) -7.4%
CN(C)C(=O)COC(=O)Cc1ccc(OC(=O)c2ccc(N=C(N)N)cc2)cc1 -10.1%
O=C(CSc1nccn1Cc1ccc(F)cc1)Nc1nc2ccccc2s1 -4.54%
COc1ccccc1N1CCN(S(=O)(=O)c2ccc(F)c(C(=O)Nc3ccc(Cl)cc3C(F)(F)F)c2)CC1 -15.9%

Potency, active:
Cc1cc(Nc2sc(C(=O)c3ccc(F)cc3)c(N)c2C(=O)Nc2ccc(F)cc2)ccc1Cl 1.69 µM
O=C1C2=C(Nc3ccccc3SC2c2ccc(C(F)(F)F)cc2)c2ccccc21 (stereo not given) 19 µM
O=C(NCc1cccc(Cl)c1)C1CCCN(c2nn3cc(-c4ccc(F)cc4)nc3s2)C1 (stereo not given) 12 µM
COc1cc2nc(N3CCCN(C)CC3)nc(NC3CCN(Cc4ccccc4)CC3)c2cc1OC 26.9 µM
Cc1cccc(NC(=O)c2c(NC(=O)C(F)(F)F)sc3c2CCCCC3)c1 2.39 µM
CCS(=O)(=O)c1ncc(Cl)c(C(=O)N(Cc2ccccc2)c2ccc(OC)cc2)n1 10.7 µM
CC(=O)c1ccc(N2CCN(c3ncnc4c3cnn4-c3cc(Cl)ccc3C)CC2)cc1 7.57 µM
O=C(c1ccc(CS(=O)c2ccccc2Cl)o1)N1CCN(c2cccc(C(F)(F)F)c2)CC1 (stereo not given) 3.38 µM
Cc1ccc(C)c(N2CCN(C(=O)c3nn(C)c4c3CS(=O)(=O)c3ccccc3-4)CC2)c1 23.9 µM
